The text below walks through data of PubChem BioAssay (NCI).

About 83,000 compounds went through this panel and 20% of them were active in at least one assay; those are over-represented in the sample as a whole.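 96-well plates, one dose, 48 hours. Percent growth reported; active if below 10.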 A number with no mark means an inactive call. Calls of active or inactive are those of the source.

Test systems include RPMI-8226 leukemia; OVCAR-8 ovarian; OVCAR-5 ovarian; OVCAR-4 ovarian; SK-OV-3 ovarian; IGROV1 ovarian; OVCAR-3 ovarian; HS 578T breast; NCI/ADR-RES ovarian; T-47D breast; BT-549 breast; MDA-MB-435 melanoma; SW-620 colon; MCF7 breast; HCT-116 colon; KM12 colon; HCC-2998 colon.
Experiment in all cases: NCI-60 one-dose screen, 48 h (100 = growth as untreated, 0 = no growth, -100 = all killed)
Common to all, as to conditions: 10 µM unless noted

On to `O=C(Nc1cccc(C(F)(F)F)c1)Nc1ccc(OCc2nnc(-c3ccc(Cl)cc3)o2)c(F)c1`, for which the growth was 41.3% in the test on RPMI-8226 leukemia; 58.2% in the test with OVCAR-8 ovarian; 75.9% with OVCAR-5 ovarian; 75% with OVCAR-4 ovarian; 79.5% in the test on SK-OV-3 ovarian; 90% with IGROV1 ovarian. Moreover, the growth in the test with OVCAR-3 ovarian is 85.8%; in the test with HS 578T breast, 91.7%; with NCI/ADR-RES ovarian it was 73.1%; with T-47D breast, 61.6%; in the test on BT-549 breast, 104%; in the test on MDA-MB-435 melanoma, 83.2%. Moreover, the growth is 71.8% with SW-620 colon, 53.6% in the test with MCF7 breast, 37.1% in the test with HCT-116 colon and 49.7% in the test on KM12 colon.
`COc1cc([C@@H]2c3cc4c(cc3C(O[C@@H]3O[C@@H]5CO[C@@H](c6cccs6)OC5[C@H](O)[C@H]3O)C3COC(=O)[C@@H]32)OCO4)cc(OC)c1O` (stereo partly specified): the growth with RPMI-8226 leukemia was -20.8% (active); in the test with OVCAR-8 ovarian it was -43% (active); with OVCAR-5 ovarian, -9.71% (active); with OVCAR-4 ovarian, 13.8%; in the test with SK-OV-3 ovarian, -13.6% (active); in the test with IGROV1 ovarian, -5.65% (active). Also, the growth in the test with OVCAR-3 ovarian is -54% (active); with HS 578T breast, -3.69% (active); in the test with NCI/ADR-RES ovarian, 60.3%; in the test with T-47D breast, -0.0776% (active); in the test on BT-549 breast, -20.3% (active); in the test on MDA-MB-435 melanoma it was -21.1% (active). For the same molecule, the growth was -8.91% (active) in the test with SW-620 colon, -56.7% (active) with HCT-116 colon, -76.4% (active) in the test on HCC-2998 colon and -45.9% (active) with KM12 colon.
As for `COc1cc(/C=C/C(=O)Nc2ccc3c(c2)/C(=C\c2cccn2C)C(=O)N3)cc(OC)c1OC`, the growth with RPMI-8226 leukemia was -17.8% (active); with OVCAR-8 ovarian, 37%; in the test on OVCAR-5 ovarian, 99.5%; in the test on OVCAR-4 ovarian, 50.3%; in the test on SK-OV-3 ovarian, 81.5%; in the test on IGROV1 ovarian it was 60.4%. Moreover, the growth with OVCAR-3 ovarian was 41.7%; in the test on HS 578T breast, 4.35% (active); in the test on NCI/ADR-RES ovarian, 84.2%; with T-47D breast, 15%; with BT-549 breast, 46.6%; in the test on MDA-MB-435 melanoma, 59.9%. The growth in the test with SW-620 colon is 83.1%; in the test on MCF7 breast, 1.79% (active); in the test with HCT-116 colon, 37.3%; in the test on KM12 colon it was 33.8%.
On to `C/C(=N\N1CC(=O)NC1=O)c1ccc([N+](=O)[O-])o1`, for which the growth in the test on RPMI-8226 leukemia was 71%; with OVCAR-8 ovarian, 98.2%; with OVCAR-5 ovarian, 111%; in the test on OVCAR-4 ovarian it was 105%; with SK-OV-3 ovarian, 109%; in the test with IGROV1 ovarian, 99.6%. Besides, the growth with OVCAR-3 ovarian is 102%; in the test with HS 578T breast, 108%; in the test on NCI/ADR-RES ovarian, 93.7%; in the test on T-47D breast, 102%; in the test on BT-549 breast, 100%; in the test with MDA-MB-435 melanoma, 88.5%. Moreover, the growth in the test on SW-620 colon is 97.2%; with MCF7 breast, 85.6%; with HCT-116 colon, 106%; in the test with KM12 colon, 96.3%.
For the molecule `Cc1ccc(NC(=O)Nc2ccc(-c3cccnc3)cc2N2CCC(CO)CC2)cc1`, the growth is 19.4% in the test with RPMI-8226 leukemia; 44.2% in the test with OVCAR-8 ovarian; 43.6% in the test with OVCAR-5 ovarian; 45% with OVCAR-4 ovarian; 28.4% in the test with SK-OV-3 ovarian; 63.1% in the test with IGROV1 ovarian. The growth with OVCAR-3 ovarian was 4.71% (active); with HS 578T breast, 10.6%; in the test on NCI/ADR-RES ovarian it was 40%; with T-47D breast, 42.7%; in the test on BT-549 breast, 25.2%; in the test on MDA-MB-435 melanoma, 4.25% (active). The growth in the test on SW-620 colon is 20.3%; with MCF7 breast, 9.77% (active); with HCT-116 colon, 8.43% (active); in the test with KM12 colon, 20.1%.
With `COc1ccc(-c2cn(-c3ccccc3)c(-c3ccccc3)n2)cc1OC`, the growth in the test with RPMI-8226 leukemia is 25.8%; in the test on OVCAR-8 ovarian it was 75.3%; with OVCAR-5 ovarian, 119%; in the test on OVCAR-4 ovarian it was 67.3%; with SK-OV-3 ovarian it was 209%; with IGROV1 ovarian it was 83.7%. For the same molecule, the growth is 37.2% in the test with OVCAR-3 ovarian; 103% with HS 578T breast; 86.2% with NCI/ADR-RES ovarian; 131% with T-47D breast; 15% in the test with BT-549 breast; 35.7% in the test on MDA-MB-435 melanoma. Moreover, the growth in the test with SW-620 colon was 5.69% (active); with HCT-116 colon, 20.3%; in the test on HCC-2998 colon it was 58.8%.
For `Fc1ccc([C@@H]2CCNC[C@H]2COc2ccc3c(c2)OCO3)cc1`, the growth in the test on RPMI-8226 leukemia is 32.9%; in the test on OVCAR-8 ovarian it was 95.9%; in the test with OVCAR-5 ovarian, 73.5%; in the test on OVCAR-4 ovarian, 90%; with SK-OV-3 ovarian, 90.8%; in the test on IGROV1 ovarian, 72%. Further, the growth in the test on OVCAR-3 ovarian was 81.3%; with HS 578T breast, 82.8%; in the test on NCI/ADR-RES ovarian, 86.3%; with T-47D breast, 63.7%; in the test with BT-549 breast, 84.2%; with MDA-MB-435 melanoma, 46.5%. For the same molecule, the growth was 98.4% in the test on SW-620 colon, 49.8% in the test on HCT-116 colon, -66.8% (active) in the test on HCC-2998 colon and 76.4% with KM12 colon.
